Pf growth 48h – Primary qHTS for delayed death inhibitors of the malarial parasite plastid, 48 hour incubation; hit rate 5.9% among 310,000; AID 504832, 2011; P. falciparum luciferase growth in erythrocytes, 48 h; Potency, µM (top dose mostly 28.7 µM), usual class: inhibitors
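Read-out is firefly luciferase luminescence from an integrated reporter in P. falciparum, so falling signal marks reduced parasite growth. Infected erythrocytes were at 2% hematocrit and 0.1% parasitemia (final) in Albumax-supplemented RPMI 1640.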
Giardia FBPA inh – qHTS Assay for Inhibitors of Fructose-1,6-bisphosphate Aldolase from Giardia Lamblia; hit rate 0.71% among 290,000; purified Giardia FBPA; Potency, µM (top dose mostly 59.6 µM), usual class: inhibitors; AID 2451, 2010; note: nearly all actives have a fitted effect of over 55% in size
Target sequence (A8B2U2 whole entry, looked up): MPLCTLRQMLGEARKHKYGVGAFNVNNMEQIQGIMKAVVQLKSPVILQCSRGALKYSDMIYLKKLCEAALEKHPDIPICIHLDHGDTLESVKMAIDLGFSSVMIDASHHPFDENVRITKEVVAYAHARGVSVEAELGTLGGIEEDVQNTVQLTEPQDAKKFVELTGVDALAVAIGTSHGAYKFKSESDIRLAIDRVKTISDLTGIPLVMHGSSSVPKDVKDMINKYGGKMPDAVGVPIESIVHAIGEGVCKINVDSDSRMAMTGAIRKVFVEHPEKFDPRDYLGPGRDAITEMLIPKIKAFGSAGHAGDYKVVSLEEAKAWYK
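40 nM FBPA preincubated 10 min at RT with compound (up to 57.5 uM final), then substrate plus GAPDH/TPI/NAD/arsenate coupling and diaphorase/resazurin added. Fluorescence read after 20 min at RT, 525/598 nm.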
HCMV antiviral – qHTS Assay for inhibitors of the human cytomegalovirus (HCMV) | HFF cells, HCMV-luciferase reporter, 72 h; stronger effect = lower value | activity change, negative = inhibition, % at 57.5 µM | hit rate 4.5% among 410,000 | AID 1259415, 2018; in the data active = activity change below about -60%; inconclusive = no clear call, values can overlap the other calls; inactive = above about -39%
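Cell-based, HFFs, 1000 cells/well, 16 h 37C; cpds in DMSO + HCMV-luc, MOI 1 PFU/cell; 72 h 37C; OneGlo luminescence after 5 min RT; norm. to buffer vs Salinomycin 10uM.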
Sm TGR inh – qHTS Assay for the Inhibitors of Schistosoma Mansoni Peroxiredoxins | Potency, µM (highest dose often 114 µM), most hits filed as inhibitors | hit rate 3% among 360,000 | Schistosoma mansoni thioredoxin glutathione reductase (TGR), Q962Y6 | purified TGR, DTNB reduction, TNB absorbance 405 nm | AID 485364, 2010; note: nearly all actives have a fitted effect of over 60% in size
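Kinetic colorimetric format: TGR-catalysed, NADPH-driven DTNB reduction monitored via TNB absorbance. Enzyme dispensed at 20 nM; compound exposure 15 min at room temperature before reaction start.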
Pf growth 96h – Primary qHTS for delayed death inhibitors of the malarial parasite plastid, 96 hour incubation; P. falciparum luciferase reporter growth, 96 h; Potency, µM (doses to about 28.7 µM), actives largely listed as inhibitors; hit rate 6.9% among 320,000
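Parasite growth measured via integrated firefly luciferase reporter in P. falciparum. Infected erythrocytes at 2% hematocrit, 0.05% parasitemia final were treated 96 hours at 37 C under 5% CO2, and luminescence was read.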
Each line names hits and unclear results; the compound was inactive in the other large screens. Rows were chosen to be rich in hits. Some 14% of all compounds tested hit in one or more screens of this group. Unless noted, calls come from the whole dose curve; as a rule, active = well fitted curve in the direction sought with a large enough effect; inconclusive = small, poorly fitted or top-dose-only effect, or another doubt; inactive = no such curve, though single readings can be large; an effect the other way counts as inactive or inconclusive.

O=C1c2ccccc2C(=O)N1SC1CCCCC1	Sm TGR inh 45µM
CCOC(=O)/C(=C/C=C1\Sc2cc(C)c(C)cc2N1CC)C(C)=O	Pf growth 48h inconclusive, HCMV antiviral -69.5, Sm TGR inh 44.7µM
O=C(NCc1ccc(F)cc1Cl)C1CCN(S(=O)(=O)N2CCCCC2)CC1	Pf growth 96h 3.3µM
O=C(CSc1nnc(CNC(=O)c2cccs2)o1)Nc1ccccc1C(F)(F)F	Pf growth 96h inconclusive (no result: Giardia FBPA inh)
O=C(CSc1nc2ccccc2c(=O)n1-c1ccccc1Cl)NC1CCS(=O)(=O)C1 (stereo unspecified)	Pf growth 48h inconclusive, Pf growth 96h 10µM (no result: Giardia FBPA inh)
Cc1ccc2c(c1)-c1c(cnn1CC(=O)Nc1ccccc1N1CCN(C)CC1)CO2	Pf growth 48h 10µM, HCMV antiviral inconclusive
O=c1c2ccccc2nc(/C=C/c2cc(Br)ccc2O)n1CCO	HCMV antiviral -98 (no result: Pf growth 48h, Giardia FBPA inh, Sm TGR inh, Pf growth 96h)
COc1cc2c(c(OC)c1OC)-c1c(cc(OC)c(OC)c1OC)C[C@H](C)[C@H](C)C2	Pf growth 48h inconclusive, HCMV antiviral -62.9, Pf growth 96h inconclusive
c1nnnn1C12CC3CC(CC(C3)C1)C2	HCMV antiviral -63.7 (no result: Pf growth 96h)
O=C(NC(=S)N1CCCCCC1)c1ccccc1Cl	Pf growth 48h 5.2µM, Giardia FBPA inh inconclusive
O=C(Nc1ccc(F)c(Cl)c1)N1CCC(CN2CCOCC2)CC1	none (no result: Pf growth 48h, Giardia FBPA inh, Pf growth 96h)
COc1ccc(-c2nc(CS(=O)CC(=O)NCc3ccc(F)cc3)c(C)o2)cc1OC (stereo unspecified)	Sm TGR inh inconclusive (no result: Pf growth 48h, Giardia FBPA inh, Pf growth 96h)
CCOC(=O)c1c(C)n(C)c2cc(Br)c(O)c(O)c12	Sm TGR inh inconclusive, Pf growth 96h inconclusive
CC1CCN(S(=O)(=O)c2ccc3c(c2)c(=O)c(C(=O)NCc2ccco2)cn3C)CC1	Pf growth 48h inconclusive, Pf growth 96h 15µM
CCNC(=O)NC(=O)C(C)OC(=O)c1cccn1C (stereo unspecified)	Pf growth 48h 10µM
COc1ccc(CN2C(=O)C(CC(C)C)Nc3ncnc(N4CCN(c5ccccc5)CC4)c32)cc1 (stereo unspecified)	Pf growth 48h 2.6µM, Sm TGR inh inconclusive, Pf growth 96h 12µM (no result: Giardia FBPA inh)
Cc1cccc(N(CC(=O)NCCc2ccccc2)C(=O)CCC(=O)Nc2ccccn2)c1C	none
Cc1cccc(NC(=O)N2CCN(Cc3ccc4c(c3)OCO4)CC2)c1C	HCMV antiviral -75, Pf growth 96h inconclusive
O=C(COc1ccc([N+](=O)[O-])cc1)N1CCN(c2nnc(-c3ccccc3)c3ccccc23)CC1	none
COc1ccc(N2CCN(C(CNC(=O)c3ccc4c(c3)OCO4)c3ccco3)CC2)cc1 (stereo unspecified)	none
CC1(C(=O)NS(=O)(=O)c2ccccc2)CCN1C(=O)CCc1ccccc1 (stereo unspecified)	none (no result: Pf growth 48h, Giardia FBPA inh, Sm TGR inh, Pf growth 96h)
O=C(NCCCc1ccccc1)c1ccc(F)cc1	Pf growth 96h 16.5µM (no result: HCMV antiviral)
CC(C)c1cccc(C(C)C)c1NC(=O)CN(C)C1CCS(=O)(=O)C1 (stereo unspecified)	none (no result: Giardia FBPA inh)
O=C(NCc1ccccc1)C(C1CC1)n1c(=O)c(-c2cc3ccccc3[nH]2)nc2ccccc21 (stereo unspecified)	none (no result: Pf growth 48h, Giardia FBPA inh, Sm TGR inh, Pf growth 96h)
COc1ccccc1C1CC(c2ccc(Cl)cc2)Nc2ncnn21 (stereo unspecified)	Pf growth 48h 13µM
CCCc1[nH]nc2c1C(c1cc(OC)cc(OC)c1)C(C#N)=C(N)O2 (stereo unspecified)	Sm TGR inh 25µM (no result: Pf growth 48h)
CNC(=O)CSc1nc2nn(-c3ccccc3)c(=O)c-2c2n1CCCCC2	Pf growth 48h inconclusive, Pf growth 96h inconclusive
CC(=O)O[C@@]12CO[C@@H]1C[C@H](O)[C@@]1(C)C(=O)[C@H](O)C3=C(C)[C@@H](OC(=O)C(O)[C@@H](NC(=O)OC(C)(C)C)c4ccccc4)C[C@@](O)([C@@H](OC(=O)c4ccccc4)[C@H]21)C3(C)C (stereo partly specified)	Pf growth 48h 0.0135µM, Pf growth 96h 0.0135µM (no result: Giardia FBPA inh, HCMV antiviral, Sm TGR inh)
COc1ccc(CN2CC(C(=O)NCc3ccc4c(c3)OCO4)CC2=O)cc1 (stereo unspecified)	Pf growth 96h inconclusive (no result: Pf growth 48h)
Cc1ccccc1OCC(=O)Nc1ccccc1N1CCCCC1	Pf growth 48h inconclusive, Pf growth 96h 10µM
CC(=O)N1CN(CCCn2ccnc2)Cc2c1sc1c2CCCC1	Pf growth 48h inconclusive (no result: Pf growth 96h)
C[C@H]1[C@@H](NS(=O)(=O)c2ccc(Cl)cc2)CC[C@@]23CCCN2C(=O)CCC[C@@H]13	none (no result: Pf growth 48h, Giardia FBPA inh, Sm TGR inh, Pf growth 96h)
CCc1cccc(Nc2cnn(C34C[C@@H]5C[C@@H](CC(CC(=O)O)(C5)C3)C4)c(=O)c2Cl)c1	Pf growth 48h inconclusive
Cc1ccc(CN2C(=O)C(CC(C)C)Nc3ncnc(N4CCOCC4)c32)cc1 (stereo unspecified)	none (no result: Pf growth 48h, Giardia FBPA inh, Sm TGR inh, Pf growth 96h)
O=C1C=CC(O)(c2cc(=O)c3c(O)cc(O)cc3o2)C=C1	Pf growth 48h 9.28µM, HCMV antiviral -96.2, Sm TGR inh 35.5µM, Pf growth 96h 14.7µM
CCOC(=O)/C(=C\C=C1/Sc2ccccc2N1CC)C(C)=O	Pf growth 48h inconclusive, HCMV antiviral -63.6
O=C(CCS(=O)(=O)c1cccc2nonc12)NCCc1ccccc1	Sm TGR inh inconclusive
COc1ccc(-c2csc3ncnc(N4CCN(S(=O)(=O)c5ccc(Cl)s5)CC4)c23)cc1	Pf growth 48h inconclusive, HCMV antiviral -66, Pf growth 96h inconclusive (no result: Giardia FBPA inh)
Cc1csc2c(N3CCN(S(=O)(=O)c4ccc(Cl)cc4)CC3)ncnc12	none
COc1cc(/C=N\NC(=O)c2cccnc2)ccc1OC(=O)c1ccccc1Cl	Pf growth 48h inconclusive, HCMV antiviral inconclusive
COc1ccc(O)c(-c2cc(C(F)(F)C(F)F)nc(-c3ccccc3)n2)c1	Pf growth 48h 13µM, Pf growth 96h 2.9µM
CCc1nc(SCc2ccc(OCC(C)C)cc2)n[nH]1	HCMV antiviral inconclusive, Pf growth 96h 10µM
O=C(OCN1C(=O)c2ccccc2C1=O)C1CCCCC1	none
Cc1ccsc1C(=O)C1CCCN(Cc2cn(C)nc2C)C1 (stereo unspecified)	none
COc1cccc(NC(=O)CN(C)C(=O)CCCc2nc3ccccc3s2)c1	Pf growth 96h inconclusive (no result: Giardia FBPA inh)
CNC(=S)N(Cc1ccc2c(c1)OCO2)C1CC(=O)N(c2ccccc2)C1=O (stereo unspecified)	none
CC(C)(C#N)NC(=O)C1CCCN1S(=O)(=O)c1ccc2ccccc2c1 (stereo unspecified)	none

Source: PubChem (National Center for Advancing Translational Sciences (NCATS))
